Screening results: PubChem, several laboratories
Hits are enriched below; roughly 4.1% of the tested compounds scored in any of these assays.
CSC inhib – blocks cancer stem cells. cancer stem cell-like cells viability, luminescence. inhibition, % at 7.5 µM. 300,000 tested, 1.1% active; in the data active = inhibition above about 75%; tested in HMLE shEcad cells
Mdm2 MdmX PPI – human Mdm2/MdmX binding inhibition | 330,000 tested, 3% active | inhibition, % at 8 µM | SaOS-2 split-luciferase Mdm2/MdmX complementation, luminescence;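 active = inhibition of at least 50% at 8 µM in the primary screen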
Bfl-1 A1 inh – inhibitors of the anti-apoptotic protein A1, read as caspase activation | 330,000 tested, 0.066% active | caspase activation, % (test concentration not listed) | AID 2462 | MEF A1-2A-BIM cells, Caspase-Glo 3/7 luminescence, 3 h; percent of clofoctol response, vehicle zero;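 active = over half of replicate activation scores above 10%, or exactly half above 10 with the replicate mean above 10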
aSyn 5UTR inh – 5' untranslated region of α-synuclein, MLPCN primary screen; alpha-synuclein 5'UTR reporter, inhibitor activity; inhibition, % (tested at 7.5 µM); 300,000 tested, 0.82% active; AID 1813; in the data active = inhibition above about 60%;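 note: H4 neuroglioblastoma cells stably carrying SNCA 5'UTR luciferase fusion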
Beta apoptosis – beta cell apoptosis inhibition | INS-1E cytokine-induced death, ATP luminescence, 48 h; percent of positive-control rescue, neutral wells zero | protection from apoptosis, % (concentration not given with the values) | 300,000 tested, 0.8% active | AID 435005;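 active = Every replicate reaches about 75%, or at least half do and their mean reaches it too, limit read from the data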;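 note: higher means more ATP so stronger rescue from cytokine killing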
A number is an active result; i = inactive; ? = inconclusive; nt = not tested or not shown.

SMILES	CSC inhib	Mdm2 MdmX PPI	Bfl-1 A1 inh	aSyn 5UTR inh	Beta apoptosis
Cc1ccc(/C=N/Nc2ccc(C(=O)O)cc2)s1	i	i	i	75.7	i
O=C(OCC(=O)N1CCC(Cc2ccccc2)CC1)c1cncc(Br)c1	i	i	i	nt	i
CCc1cc(Cn2nc(-c3ccccc3)cc2C(=O)NCc2cccc(Br)c2)on1	i	i	i	nt	i
COc1ccc(-c2nnc3sc(C4CCCCC4)nn23)cc1OC	i	i	i	65.3	i
S=c1nc[nH]c2c1ncn2C1CCCO1 (stereo not drawn)	122	i	i	i	i
COC(=O)c1cccc(NC(=O)Nc2ccc(Cl)cc2)c1	i	i	i	i	i
CCOc1ccc(/C=C2\SC(=S)N(CCC(=O)O)C2=O)cc1	i	i	i	114.6	i
N#CCC(=O)N/N=C/c1cc(-c2ccccc2)n(-c2ccc(Cl)cc2)c1-c1ccccc1	i	i	i	i	109
COC(=O)c1ccc(C)c(NS(=O)(=O)c2ccc(C)c([N+](=O)[O-])c2)c1	i	i	i	i	i
COc1ccc(N2CCN(C3CCCN(S(=O)(=O)c4ccc(C)cc4C)C3)CC2)cc1 (stereo not drawn)	i	i	i	i	i
O=C1C(C2=NC(c3ccccn3)C3C(=O)N(c4ccc(OC(F)(F)F)cc4)C(=O)C23)=C(O)c2ccccc21 (stereo not drawn)	i	i	i	i	80.8
O=C(Nc1ccc(Cl)cc1)Nc1ccccc1Sc1ncc([N+](=O)[O-])s1	84	i	i	i	i
COc1ccc(N2CCN(S(=O)(=O)CCNC(=O)Cc3ccc([N+](=O)[O-])cc3)CC2)cc1	i	i	i	65	i
Cc1nn2c(=O)cc(COC(=O)c3c(F)cccc3Cl)nc2s1	nt	i	nt	nt	nt
Oc1ccc(-c2csc(Nc3ccccn3)n2)c(O)c1	103.2	i	i	i	i
CCOc1ccc(S(=O)(=O)c2c(C(=O)c3ccc(C)cc3)cnc3cc4c(cc23)OCCO4)cc1	i	i	i	i	i
CCCCOc1cccc(C(=O)Nc2ccc(NC(=O)c3cccs3)cc2)c1	nt	i	i	64	i
O=C(CNc1cccc(S(=O)(=O)N2CCCC2)c1)Nc1ccc(F)cc1F	i	i	i	i	i
N#CC(C#N)=C1C=CC=CN1/C(=C\c1ccco1)C(=O)c1ccc(Br)cc1	i	nt	i	nt	101
CCOC(=O)c1c(C)[nH]c(C)c1C(=O)COC(=O)Cc1ccc(OC)c(OC)c1	i	i	i	nt	i
O=C1c2cc(Br)ccc2N(Cc2ccc(Br)cc2)S(=O)(=O)C1c1cc(Cl)c(Cl)cc1[N+](=O)[O-] (stereo not drawn)	108	i	i	nt	i
CSc1nccc(NC(=O)c2cccc(Br)c2)n1	i	i	i	i	i
CCCc1nnc(NC(=O)CS(=O)(=O)c2ccc(C)cc2)s1	i	i	i	i	i
COC(=O)CCC(=O)OC1(C)C(=O)C=C2C=C(C3CC3)OC=C2C1=O (stereo not drawn)	i	i	i	i	i
COC(=O)c1ccc(NC(=O)Cn2nc(C)c3ccccc3c2=O)cc1	nt	i	i	i	nt
SMILES	CSC inhib	Mdm2 MdmX PPI	Bfl-1 A1 inh	aSyn 5UTR inh	Beta apoptosis
Oc1ccc(/C=N/N2CCN(C3c4ccccc4-c4ccccc43)CC2)cc1	i	i	i	i	i
O=[N+]([O-])c1cccc2ccc(/C=C/c3ccc(C(F)(F)F)cc3)nc12	78	i	i	i	i
CC(C)C[C@H](NC(=O)C1CC(=O)N(c2ccc3c(c2)OCO3)C1)C(=O)NC1CCCCC1 (stereo partly drawn)	i	i	i	i	i
CC[C@]12c3[nH]c4ccc(OC)cc4c3CCN1C(=O)C(CC(=O)NCc1ccc(OC)c(OC)c1)C[C@@H]2C(=O)N1CCN(C(=O)C2CC2)CC1 (stereo partly drawn)	nt	i	nt	nt	nt
Cc1ccccc1-c1ccccc1CN1[C@@H](C(C)C)COCCS1(=O)=O	nt	i	nt	nt	nt
Cc1c(CCC(=O)O)c(=O)oc2cc3oc4c(c3cc12)CCCC4	i	i	i	68	i
COc1ccc(-c2nn(-c3ccccc3)cc2C(=O)OCC(=O)c2ccc(C)c([N+](=O)[O-])c2)cc1	i	i	i	i	101
CCc1nc(SCC(=O)Nc2ccccc2Cl)n[nH]1	i	i	i	i	i
O=C(COC(=O)Cc1ccc(S(=O)(=O)N2CCOCC2)s1)Nc1ccc(OC(F)F)cc1	i	i	i	nt	i
O=C(Nc1nccs1)c1cc2c(s1)CCCCC2	i	i	i	72.0	i
O=S(=O)(Nc1cc(Cl)cc(Cl)c1)N1CCOCC1	i	i	i	i	i
O=C(CSc1nc(-c2ccco2)cc(C(F)(F)F)n1)Nc1ccccc1C(F)(F)F	75	i	i	i	i
O=C(Cc1ccccc1)Nc1ccc(C(=O)NCC2COc3ccccc3O2)cc1 (stereo not drawn)	i	i	i	i	i
COc1cccc(CN(C(=O)c2cccs2)C2CCS(=O)(=O)C2)c1 (stereo not drawn)	i	i	i	i	i
O=P(O)(O)c1cc(-c2ccccc2)oc1-c1ccccc1	i	i	i	i	i
COc1ccc(NCc2nnc(SCC(=O)c3ccc(OC)cc3)o2)cc1	i	i	i	i	i
CCSc1nnnn1-c1ccccc1	i	i	i	i	i
O=C(/C(=C/O)N=Nc1ccc(Cl)cc1)c1ccncc1	77.1	i	i	i	i
COc1ccccc1NC(=O)Cn1nnc(-c2ccccc2NS(=O)(=O)c2ccccc2)n1	i	i	i	i	i
CCCOc1ccc(CSc2nc3ccccc3[nH]2)cc1	i	i	i	i	112
CCOc1ccccc1NC(=O)C(c1ccccc1)N1CCN(C(=O)c2ccco2)CC1 (stereo not drawn)	nt	i	i	nt	i
S=C(Nc1ccccc1)Nc1ccc(OCc2ccc(Cl)cc2Cl)cc1	nt	i	nt	96	i
CCCc1cc(=O)[nH]c(SCC(=O)N(C)C2CCCCC2)n1	i	i	i	nt	i
CCOc1ccc(-c2cc(CCCC(=O)NCCc3ccccc3)no2)cc1	i	i	i	62	i
CCN(Cc1ccccc1)C(=O)c1cc(-c2ccc(OC)c(OC)c2)nc2ccccc12	i	i	i	i	i
SMILES	CSC inhib	Mdm2 MdmX PPI	Bfl-1 A1 inh	aSyn 5UTR inh	Beta apoptosis
CC(C)(C)c1cc(NCCCn2ccnc2)n2ncc(-c3ccccc3)c2n1	i	i	i	i	114
CC(=O)Nc1ccc(NC(=O)C(C)OC(=O)c2ccc3ccccc3n2)cc1 (stereo not drawn)	i	i	i	nt	i
O=C(NCCS(=O)(=O)N1CCN(c2ccc(F)cc2)CC1)c1ccc(Br)o1	i	i	i	127	i
N#CC1=C(SCC(=O)c2ccc(Br)cc2)NC2=C(C(=O)CCC2)C1c1ccco1 (stereo not drawn)	91	i	i	nt	nt
COC(=O)C[C@](O)(CCCC(C)(C)O)C(=O)O[C@@H]1C(OC)=C[C@]23CCCN2CCc2cc4c(cc2[C@H]13)OCO4	98.3	nt	?	126.9	77.9
CCCC(O)(c1ccc(CC)cc1)C(CN1CCOCC1)c1ccccc1 (stereo not drawn)	i	i	i	i	i
CC1=C(C(=O)OCc2ccccc2)C(c2ccccc2[N+](=O)[O-])NC(=O)N1C (stereo not drawn)	i	i	i	i	nt
O=C(Nc1cc2ccccc2oc1=O)c1ccccc1	i	i	i	73.7	i
c1ccc(-c2nc3nonc3nc2-c2ccccc2)cc1	i	i	i	i	135.2
COc1ccccc1C(=O)NNC(=S)NC(=O)c1cc(OC)c(OC)c(OC)c1	i	i	i	72.5	i
